Results from PubChem BioAssay (Tox21).
Records with an inconclusive call do not appear. Where a call stands in place of a potency, no number is given. The source made the active and inactive calls. Calls come from the whole dose curve; as a rule, active = well fitted activation curve with a large enough effect in the repeat runs; inconclusive = weak or mixed curves; inactive = no such curve, though single readings can be large or run the other way.

Test: qHTS assay to identify small molecule agonists of the estrogen related receptor signaling pathway with the pleiotropic PPARgamma coactivator (PGC) (AID 1224823)
Conditions: ERR/PGC reporter cell line, luciferase agonist mode; series mostly up to 46.1 µM
Procedure, shortened: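 Steps: plate PGC/ERR cells at 2,000 cells/well; incubate 6 h, 37 C/5% CO2; pin-transfer compounds (DMSO); incubate 18 h, 37 C; add One-Glo; 30 min RT; read luminescence.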
Potency is the fitted concentration of half-maximal effect.

| SMILES | Potency |
| --- | --- |
| N[C@@H](CCCC(=O)O)C(=O)O | inactive |
| O=C(O)Cc1c[nH]c2ccc(O)cc12 | inactive |
| CC1CNCCN1S(=O)(=O)c1cccc2cnccc12 (centres undefined) | inactive |
| NC[C@@H]1O[C@H](c2ccccc2)Cc2c1ccc(O)c2O | inactive |
| CC(C)NC[C@@H](O)c1ccc(O)c(O)c1 | inactive |
| CN1C2CCC1CC(OC(=O)C(O)c1ccccc1)C2 (centres undefined) | inactive |
| CS(=O)(=O)c1cccc(CNc2nc(Nc3ccc4c(c3)CCC(=O)N4)ncc2C(F)(F)F)c1 | inactive |
| CCCCCC(O)CCCC(=O)O (centres undefined) | inactive |
| NC1C=CC=C(C(=O)O)C1 (centres undefined) | inactive |
| O=C1NC(=O)/C(=C/c2ccc(-c3ccc(F)cc3O)o2)S1 | inactive |
| NCCCCNCCCN | inactive |
| CN(C)CCCc1cc(C(=O)Nc2ccc(-c3ccncc3)cc2)ccc1O | inactive |
| Cc1ccc2c(c1)C(N1CCN(C)CC1)=Nc1cccnc1N2 | inactive |
| NS(=O)(=O)c1ccc(-n2nc(C(F)(F)F)cc2-c2ccc(Cl)cc2)cc1 | inactive |
| CC(C)C[C@H](NC(=O)[C@H](O)[C@H](N)Cc1ccccc1)C(=O)O | inactive |
| CSc1nc(N)c2ncn([C@@H]3O[C@H](COP(=O)(O)OP(=O)(O)OP(=O)(O)O)C(O)[C@H]3O)c2n1 (some centres undefined) | inactive |
| CCNC(=O)[C@H]1O[C@@H](n2cnc3c(N)nc(NCCc4ccc(CCC(=O)O)cc4)nc32)[C@H](O)C1O (some centres undefined) | 1.28 µM (active) |
| OC[C@H]1O[C@@H](n2cnc3c(NC4CCCCC4)ncnc32)[C@H](O)[C@@H]1O | 8.74 µM (active) |
| NC1(C(=O)O)CCCCC1 | inactive |
